Assay outcomes deposited in PubChem BioAssay by several laboratories.
TRPM1 prom inh – inhibitors of MITF-driven TRPM1 promoter in melanoma cells; SK-MEL-5 TRPM1 promoter luciferase, 24 h; inhibition, % at 12.5 µM; 330,000 compounds, 0.83% hits; AID 488899;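 active = mean inhibition across replicates of 60% or more, whatever share of single replicates reaches that level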
TWEAK-Fn14 inh – blocks TWEAK-Fn14 interaction in a reporter cell assay. TWEAK-stimulated Fn14 reporter cells, luciferase luminescence, 8 h. AID 1159606. inhibition, % at 10 µM. 360,000 compounds, 2% hits; in the data active = inhibition above about 50%
MITF TRPM1 HTS – activators of MITF-driven TRPM1 promoter activity in SK-MEL-5 cells; SK-MEL-5 TRPM1-promoter luciferase, 24 h; % of positive control, neutral wells = 0; activation, % at 12.5 µM; 300,000 compounds, 0.75% hits; AID 588334;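 active = mean activation of at least 80% with every replicate also reaching 80%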;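 also: 0% = neutral control wells and 100% = parthenolide positive control wells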
LGR2 antag – Drosophila LGR2 receptor signaling inhibition; HEK293 LGR2, CRE-luciferase, bursicon-stimulated, 4 h; inhibition, % at 9.99 µM; 380,000 compounds, 0.35% hits; AID 720647;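 active = drop in luminescence signal, shown as inhibition above about 50% in the replicate tests, limit read from the data, passing the limit was not always enough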;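 also: agonist challenge used bursicon conditioned medium at about half maximal strength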
TROY NFkB inh – inhibitors of TROY-dependent NF-kB signaling; Q293 LMP1-TROYcd NF-kB luciferase reporter, 4 h; 360,000 compounds, 0.98% hits; inhibition, % at 10 µM; AID 1347056;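 active = compounds whose plate-normalised and pattern-corrected inhibition of the luciferase reporter signal at the single screening dose is 50% or more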
EBV LMP1 NFkB – inhibitors of Epstein-Barr LMP1-induced NF-kappaB reporter; LMP1-induced NF-kappaB luciferase reporter cells, luminescence; inhibition, % at 12.5 µM; 350,000 compounds, 0.69% hits; AID 504558; in the data active = inhibition above about 41%;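 also: 0% = neutral control wells and 100% = reference inhibitor control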
Active calls of the source: *; . = not tested or not shown. Shown are actives, neighbours in structure and some others; about 3% of the full set was active somewhere.

SMILES | TRPM1 prom inh | TWEAK-Fn14 inh | MITF TRPM1 HTS | LGR2 antag | TROY NFkB inh | EBV LMP1 NFkB
C[C@@H]1CN([C@H](C)CO)C(=O)c2cc(C#CC3CCCC3)cnc2O[C@H]1CN(C)C(=O)Cc1ccccn1 | . | . | . | -5 | . | .
CCC(=O)N(C)C[C@H]1Oc2cc(-c3ccc(OC)cc3)ccc2S(=O)(=O)N([C@H](C)CO)C[C@@H]1C | . | . | . | -6 | . | .
CCc1nnc(NC(=O)c2ccc(Cl)c(S(=O)(=O)N3CCc4ccccc43)c2)s1 | -11 | -9 | . | . | 61* | -2
COc1ccc(C2(CNC(=O)/C=C/c3ccco3)CCCC2)cc1OC | 7 | 5 | -3 | -16 | 3 | 4
CCCCCOC(=O)Cn1c(=O)c2c(nc(N3CCOCC3)n2C)n(C)c1=O | 1 | -6 | 5 | . | 6 | 8
O=C(C[C@@H]1C[C@H]2c3cc(NC(=O)CC4CC4)ccc3O[C@H]2[C@@H](CO)O1)NCCc1ccccc1 | . | . | . | 2 | . | .
COc1ccc(NC(=O)N2CC(=O)N3[C@H](C2)[C@@H](c2ccc(-c4ccccc4)cc2)[C@@H]3CO)cc1 | . | . | . | 22 | . | .
CCOc1ccccc1NC(=O)COC(=O)c1cccc(-c2ccc(OC(C)=O)cc2)c1 | 2 | 64* | 0 | . | 62* | -16
CCOC(=O)c1cnc2cc(-c3ccc(Cl)cc3)nn2c1N | -148 | -20 | 149* | -43 | -38 | -33
CCOc1cccc(C(=O)NC(=S)Nc2ccc3c(c2)OCCO3)c1 | -111 | -20 | 103* | -73 | -21 | -16
Cc1ccc(S(=O)(=O)Nc2ccc3c(c2)C(=O)N([C@@H](C)CO)C[C@@H](C)[C@H](CN(C)C(=O)C2CCCCC2)OCCCC[C@@H](C)O3)cc1 | . | . | . | -4 | . | .
CCn1c(C)cc(C(=O)CN2C(=O)c3ccccc3S2(=O)=O)c1C | 68* | 93* | -68 | 72* | 83* | 73*
Cc1nc2ccc(NC(=O)c3ccc(S(=O)(=O)N(C)c4ccccc4)cc3)cc2s1 | 18 | 58* | -19 | 24 | 56* | 7
COc1ccc(-n2c(C)c(C(C)=O)c3cc(O)ccc32)cc1 | 1 | 59* | -4 | . | 49 | 57*
Cc1ccc(S(=O)(=O)N(C(=O)c2ccncc2)c2ccc(OC(=O)c3ccncc3)cc2)cc1 | 16 | 41 | -18 | 4 | 41 | 11
CCc1ccc([C@@H]2CC=C(C(=O)O)[C@H](c3ccc(C(C)(C)C)cc3)N2S(=O)(=O)c2ccc(C)cc2)cc1 | 10 | 84* | -8 | 10 | 84* | -8
COc1cc(-c2cc(OC)c3c(C)oc(C)c3c(=O)c2)ccc1O | 2 | 5 | 0 | 2 | 5 | 3
O=c1c(O)c(-c2ccc(O)c(O)c2)oc2cc(O)cc(O)c12 | -21 | 68* | 22 | . | 32 | 90*
C[C@@H]1CN([C@H](C)CO)C(=O)CCCn2cc(nn2)CO[C@@H]1CN(C)S(=O)(=O)c1ccc(-c2ccccc2)cc1 | . | . | . | 1 | . | .
CN(C)C(=O)C[C@H]1C=C[C@H](NC(=O)C2CCC2)[C@@H](CO)O1 | . | . | . | -1 | . | .
Cc1ccc(/C=C/C(=O)c2ccccc2)cc1 | -93 | -10 | 97* | -28 | -78 | -13
c1ccc(-c2cc3c(N4CCN(c5ccccc5)CC4)ncnc3s2)cc1 | 2 | 42 | 4 | -41 | 27 | 6
O=C(Nc1cc(S(=O)(=O)Nc2ccc(Cl)cc2)ccc1O)c1ccc(S(=O)(=O)N2CCCCCC2)cc1 | 4 | 13 | 0 | 8 | 57* | -10
FC(F)(F)c1nc2ccccc2n2c(-c3ccc(Cl)cc3Cl)nnc12 | 4 | -2 | -4 | . | 11 | -4
COc1ccc(/C(N)=N/OC(=O)c2cccs2)cc1OC | -85 | -2 | 84* | -75 | -49 | -26
SMILES | TRPM1 prom inh | TWEAK-Fn14 inh | MITF TRPM1 HTS | LGR2 antag | TROY NFkB inh | EBV LMP1 NFkB
CC(=O)c1ccc(-n2nnnc2SCC(=O)N2CCc3ccccc3C2)cc1 | 0 | 11 | -1 | . | 24 | 49*
COc1ccc(S(=O)(=O)Nc2ccc3c(c2)C(=O)N([C@@H](C)CO)C[C@H](C)[C@H](CN(C)C(=O)Cc2ccccc2)OCCCC[C@@H](C)O3)cc1 | . | . | . | 9 | . | .
O=C(N/N=C/c1cccs1)c1n[nH]c2c1CCCC2 | 57 | 93* | . | 76* | 68* | 68*
O=c1c2cnn(-c3ccccc3)c2nc(-c2cccs2)n1-c1ccc(Br)cc1 | 1 | -5 | -2 | . | -29 | 43*
O=C(Nc1cc(F)ccc1F)N1CCCCN2[C@H](CO)[C@@H](c3ccc(-c4cncnc4)cc3)[C@@H]2C1 | . | . | . | 11 | . | .
O=[N+]([O-])c1cccc2c(N3CCCC3)ccnc12 | 81* | 0 | -80 | 5 | -19 | -38
COc1cc2c(cc1OC)-c1cc(Nc3ccc4c(c3)OCCO4)nc(=O)n1CC2 | -7 | 86* | 11 | . | 79* | 51*
COC(=O)c1ccc2c(c1)C(=O)/C(=C/c1ccc(O)cc1)O2 | -34 | -22 | 39 | -36 | -68 | -3
CCC1(O)C(=O)OCc2c1cc1n(c2=O)Cc2cc3c(N)cccc3nc2-1 (stereo not given) | 72* | 72* | . | 98* | 72* | 73*
N=C(N)SCc1ccc(Cl)cc1Cl | -5 | -13 | 0 | -4 | 13 | -20
CCCNC(=O)N(C)C[C@H]1Oc2ncc(-c3ccncc3)cc2C(=O)N([C@@H](C)CO)C[C@H]1C | . | . | . | 0 | . | .
CC(C)CC#Cc1ccc([C@H]2[C@H](CO)N3C(=O)CN(C(=O)Nc4ccc(F)cc4)C[C@@H]23)cc1 | . | . | . | -5 | . | .
CCOC(=O)C1=C(C)NC(=O)NC1c1ccc(-c2ccccc2F)o1 (stereo not given) | 10 | 16 | -9 | 1 | 54* | -2
CCC(=O)n1nc(-c2ccc(Cl)cc2)nc1SC | -59 | 77* | 64 | . | -31 | -9
CC(OC(=O)c1cc(Br)ccc1O)C(=O)Nc1ccc(S(=O)(=O)N2CCCC2)cc1 (stereo not given) | 15 | 60* | -16 | 19 | 60* | 1
Cc1ccc(S(=O)(=O)Nc2ccc3c(c2)C(=O)N([C@H](C)CO)C[C@@H](C)[C@H](CN(C)C(=O)Nc2c(C)noc2C)OCCCC[C@@H](C)O3)cc1 | . | . | . | -7 | . | .
O=C(Nc1nc(-c2cc(Cl)sc2Cl)cs1)c1cccs1 | -51 | 28 | 53 | . | -1 | -66
CCc1noc2cc(-c3ccccc3)n(C)c(=O)c12 | . | . | . | -49 | . | .
CCOC(=O)c1cnc(SCC(=O)c2ccccc2)nc1N | -89 | -2 | 97* | . | -73 | -37
O=[N+]([O-])c1cc(S(=O)(=O)N2CCCC2)ccc1N/N=C1/CCCc2ccccc21 | -5 | 64* | 10 | -12 | 18 | 7
C[C@@H]1CN([C@H](C)CO)C(=O)c2cccc(NS(=O)(=O)c3ccc(F)cc3)c2O[C@@H]1CN(C)Cc1ccc(C(=O)O)cc1 | . | . | . | -4 | . | .
O=C(CCCc1ccccc1)NC1CC1 | -6 | -13 | 6 | 11 | -9 | 1
Cc1cccc(C)c1OCC(O)CN1CCC(CN2C(=O)c3cccc4cccc(c34)C2=O)CC1 (stereo not given) | 14 | 62* | -15 | . | 22 | -31
